Test results taken from article PMC10163288.
The list is a sample of the results. The true hit rate is not given.

B1: il2ra_site2_3nfp_normal_mot_HHH_b2_04451_000000238_0001_21_37_H_._HHH_b2_00723_af2_0001_0000500044_0000001_0 (protein)
chain: SSSSDLEEEVERLIEEVERLLEEGDKHEAAQLLLEATKLVAELNNEELARILLELFELLQKSSSS
B2: il2ra_site1_3nfp_sap_8_mot_d8099cd8ef6a59b9c03de2010570d688_0001_af2_000000259_0001_37_51_H_._HHH_b2_05910_0001_0000100005_0000001_0_0001 (protein)
chain: SAEEFVKRAKELVPPELQELLERALELALKRQDPKLARLLIKAVAAIQQGDPEKAEEVLKELEER
B3: il2ra_site1_2b5i_normal_mot_HHH_b1_08745_af2_000000166_0001_39_57_H_._HHH_b1_05884_0001_0000600032_0000001_0_af2pred_dldesign_0_af2pred (protein)
chain: SSSSSPEIQKLREMFEEADRLFKAGKYEEAKELLEKALKLAKELGANLELRIIQSALEQLESSSS
B4: il2ra_site1_2b5i_sap_15_mot_1dae16775e8f4074d71d019417416b97_0001_af2_000000275_0001_1_12_H_._HHH_b2_07869_0001_0000400013_0000001_1_0001_af2pred_0001_af2pred_1 (protein)
chain: SSSSTDVAREVFRLLEEADRLARNGNPEEAEKLLREAEELAEENGNRALLKFVRAALRALSSSSS
B5: il2ra_site1_2b5i_sap_9_mot_HHH_b2_07540_af2_000000089_0001_1_16_H_._HHH_b1_01333_af2_0001_0000100003_0000001_0_0001_af2pred_0001_af2pred (protein)
chain: SSSSSSEELLELLREADELFKNGNPEEAEKVLERAEELAERNGTKSMLRSVRSMLELLRESSSSS
B6: il2ra_site1_3nfp_sap_6_mot_HHH_b2_06502_000000163_0001_42_55_H_._HEEHE_0113_0001_0000200018_0000001_0_0001 (protein)
chain: SSSSSNDEAWRLLREAYEEFKKAKSREEMRELLEEAERLARELGDERLLRDIEKWLEQMKSSSSS
B7: il2ra_site2_2erj_sap_24_mot_HHH_b1_07975_000000000_0001_41_57_H_._HHH_b1_08466_af2_0001_0000800020_0000001_0_0001_af2pred_0001_af2pred (protein)
chain: SSSSSEEEEELKEFIEELVREFGLSEEVQKELEEIARFALEQGIDEEDIKKWLKLFAEETSSSSS
B8: il2ra_site2_3nfp_normal_mot_HHH_b1_01086_af2_000000264_0001_39_53_H_._a6da1dbab15e72488587f943ddaf1f3f_0001_1_af2_0001_0000500054_0000001_0 (protein)
chain: DREELLERIVREKDPRVEELLEEIKEAKERNDEELLEKLAKRLALIAFELGDPEVFALAADLQSI
B9: il2ra_site2_3nfp_normal_mot_HHH_b1_08498_000000146_0001_21_37_H_._HHH_b1_08008_0001_0000100001_0000001_0 (protein)
chain: SSSSDEEHLEAATRLIRAAAWALNDPELERRAEELLEEIKEHGDPELKQELAELTHEAFELSSSS
B10: il2ra_site2_2erj_normal_mot_HHH_b1_05749_af2_000000086_0001_23_39_H_._HHH_b2_01918_0001_0000200007_0000001_0 (protein)
chain: SSSSDELEEEVEELLEEVRRAYEEGDLEEAYRLAVRVFALAAENNDPELQRAVTRLLEELSSSSS
B11: il2ra_site1_3nfp_sap_17_mot_0eddeacbb14b769e73e254714f31e2f9_0001_af2_000000052_0001_37_51_H_._7093d3a5e4329be201a559e39cb9bd18_0001_0001_0000800048_0000001_0_0 … (protein)
chain: SSSDEAKELAEEAIEELERLIKEGDVRAVAETIRRIAKELLELNDPEALELLQREVRKLLRSSSS
B12: il2ra_site1_2b5i_sap_17_mot_2cbe48e66a1f39b3fed734b245ab0a04_0001_000000015_0001_17_31_H_._HHH_b1_01921_0001_0000600034_0000001_0_0001_af2pred_dldesign_0_af2pre … (protein)
chain: SSSSSDVKEVLELFEEANKLFQAGKPEEAKEVLEKALEKAKALGAEAHIRIIESALEQLESSSSS
B13: il2ra_site1_3nfp_sap_12_mot_HHH_b1_07180_af2_000000260_0001_1_19_H_._HHH_b2_06317_af2_0001_0000500010_0000001_0_0001_af2pred_0001_af2pred_1 (protein)
chain: SDEELIKKLVRIAVEQNSPRLLRKILRDFERYTGDPEEAERILEELIEEVLGDPEEARRLVEEAK
B14: il2ra_site1_1z92_normal_mot_c9a8daa1dfea21d1414aecde54be4f54_0001_1_af2_000000024_0001_32_46_H_._0e4f66a3c4b070984708d3e1d5382b02_0001_1_af2_0001_0000100008_000 … (protein)
chain: NVAERLFEQAEELGVPPRAVVLALVSAVHAEDPRLREEAEELLERVRRGELPPEEAVRLLAELLE
B15: il2ra_site1_3nfp_sap_9_mot_HHH_b1_03716_af2_000000235_0001_20_37_H_._HHH_b1_05438_0001_0000400011_0000001_0_0001_af2pred_0001_af2pred_1 (protein)
chain: SSSSTELKELLKIVQRLFEEFNLSEEQAQELLQLAEELAKEGVSLEEIEELLRELAERLSSSSSS
B16: il2ra_site2_3nfp_sap_18_mot_11405e7faed88c9d08fdae67291e590b_0001_1_000000110_0001_14_30_H_._HHH_b2_00163_af2_0001_0000300012_0000001_0_0001 (protein)
chain: SSSSDKHERYLRAALELIERAIREGDHEIARRMLETVKSAAEDNNDEEIEELVEELEELLRSSSS
B17: il2ra_site2_2erj_normal_mot_HHH_b1_03609_af2_000000077_0001_42_55_H_._HHH_b2_01692_0001_0000500006_0000001_0 (protein)
chain: SSSSSEVEEEVREILEEAKHIEDPEEREKVLSKAAELAFENNDFEAWSLVSEVFRELAESSSSSS
B18: il2ra_site2_2erj_normal_mot_6bd1339e93f6fdda22195c76da45ec5d_0001_000000136_0001_37_51_H_._HHH_b2_06260_0001_0000100003_0000001_0_af2pred_0001_af2pred (protein)
chain: SSSSSEDEERVEELLEQAEEAAKRDPEKALHLLFEAMEIALKSDNEELLKLVLEVSHRIAESSSS
B19: il2ra_site2_2erj_normal_mot_HHH_b1_05749_af2_000000010_0001_23_39_H_._HHH_b1_07967_0001_0001100051_0000001_1 (protein)
chain: SSSSDWLEELYRLAVELLRLSSRRDEEEFERVYREIERLVEEFNNESAREILEHIRRLFEGSSSS

Biological target: il2ra, P01589
Experiment: yeast display titration

Sequence of il2ra, P01589 (P01589 whole entry): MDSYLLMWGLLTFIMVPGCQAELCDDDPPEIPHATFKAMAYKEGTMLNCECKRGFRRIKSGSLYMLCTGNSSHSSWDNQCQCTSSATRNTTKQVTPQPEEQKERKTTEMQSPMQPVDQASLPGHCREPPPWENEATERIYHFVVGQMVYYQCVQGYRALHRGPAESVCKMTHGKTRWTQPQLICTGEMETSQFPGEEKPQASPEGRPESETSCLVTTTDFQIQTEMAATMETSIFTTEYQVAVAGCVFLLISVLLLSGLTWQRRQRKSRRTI

Apparent Kd, inactive:
B1 no binding seen
B2 no binding seen
B3 no binding seen
B4 no binding seen
B5 no binding seen
B6 no binding seen
B7 no binding seen
B8 no binding seen
B9 no binding seen
B10 no binding seen
B11 no binding seen
B12 no binding seen
B13 no binding seen
B14 no binding seen
B15 no binding seen
B16 no binding seen
B17 no binding seen
B18 no binding seen
B19 no binding seen
